Where two headings read alike, the source gives them in different places.
Assays:
LRRK2 = conditions: concentration: 1 μM, replicates: in singlicate; n = 1
LTK = conditions: n = 1
LYN = conditions: concentration: 1 μM, replicates: in singlicate; n = 1
LZK = test system: T1, LZK; conditions: concentration: 1 μM, replicates: in singlicate; n = 1
T1 construct: gene MAP3K13

MAK = conditions: concentration: 1 μM, replicates: in singlicate; n = 1
MAP3K15 = conditions: concentration: 1 μM, replicates: in singlicate; n = 1
MAP3K1 = conditions: concentration: 1 μM, replicates: in singlicate; n = 1
MAP3K2 = conditions: concentration: 1 μM, replicates: in singlicate; n = 1
MAP3K3 = conditions: concentration: 1 μM, replicates: in singlicate; n = 1
MAP3K4 = conditions: concentration: 1 μM, replicates: in singlicate; n = 1
[1] = concentration: 1 μM, replicates: in singlicate
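Further: KINOMEscan kinase panel screen.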

Structure (SMILES)	%Inh (LRRK2) [%]	%Inh (LTK; [1]) [%]	%Inh (LYN) [%]	%Inh (LZK) [%]	%Inh (MAK) [%]	%Inh (MAP3K15) [%]	%Inh (MAP3K1) [%]	%Inh (MAP3K2) [%]	%Inh (MAP3K3) [%]	%Inh (MAP3K4) [%]	%Inh (LTK; 1 µM) [%]
Cc1ccccc1-c1cc(-c2c[nH]nc2-c2ccccn2)ccn1 [GW680061]	23	0	0	4	34	0	10	1	0	14	
Cc1cccc2c(-c3ccncn3)c(-c3ccc(F)cc3)nn12 [GW515532]	53	0	0	0	57	0	0	0	0	0	
COc1ccc(CSc2nnc(-c3ccc4ncsc4c3)o2)cc1C(F)(F)F	0	0	0	0	0	0	0	0	0	7	
COc1ccc2cc(-c3nc(-c4ccccc4C(C)C)[nH]c3-c3ccncc3)ccc2c1 [SB-660566]	13	3	20	0	0	17	20	28	0	16	
CS(=O)(=O)Cc1ccc(Nc2nccc(-c3c(-c4cccc(NC(=O)C5CCCCC5)c4)nn4ncccc34)n2)cc1 [GSK350559]	20		16	0	0	38	30	15	19	11	0
Fc1ccc(-c2nc[nH]c2-c2ccncc2)cc1 [SB-217360]	0	0	0	0	5	3	0	18	0	0	
O=C(Nc1n[nH]c2cc(-c3ccsc3)ccc12)C1CC1 [SB-732932]	0	0	4	52	41	45	23	17	5	5	
CS(=O)(=O)CCNCc1nc(-c2ccc3ncnc(Nc4ccc5c(cnn5Cc5ccccc5)c4)c3c2)cs1.Cl.Cl [GW569716]	22	0	0	42	11	0	12	1	0	5	
Cc1ccc(NC(=O)Nc2ccccc2)cc1-c1ccc(C(=O)Nc2ccncc2)cc1 [GSK1398471]	0	0	66	0	17	0	8	0	0	0	
CCn1c(-c2ccccc2)nc2cnccc21 [SB-733416]	51	0	0	0	11	22	14	2	0	0	
CC(=O)c1cccc(NC(=O)NC2CCN(c3ccnc(Nc4ccc(F)cc4)n3)C2)c1 (centres unmarked) [GSK1379710]	14	0	0	28	47	7	3	0	0	30	
COc1ccc(CSc2nnc(-c3ccc4nccn4c3)o2)cc1C(F)(F)F	0	0	7	18	0	13	15	30	9	12	
COC(=O)C(NC(=O)NC1CCN(c2ccnc(Nc3ccc(F)cc3)n2)C1)c1ccccc1 (centres unmarked) [GSK1379712]	0	30	7	18	0	0	6	0	0	6	
CCc1ccc(-c2ccc3c(c2)-c2n[nH]cc2S(=O)(=O)N3C)cc1	0	3	0	0	0	0	0	0	0	19	
CSc1ccc(-c2nc3n(c2-c2ccncc2)CCC3)cc1 [SKF-105561]	0	31	8	45	0	16	0	3	0	9	
CNc1nc(-c2ccc3c(N)n[nH]c3c2)cc(N2C[C@@H](C(=O)Nc3ccccc3)CC[C@H]2C)n1 [GSK2298859]	0	0	0	20	9	0	0	0	0	0	
Cc1cnc(N)c(/C=C/c2cncc(C(=O)NCCc3ccc(Cl)cc3Cl)c2)c1.Cl [GSK190937]	0	0	20	0	9	0	7	0	0	0	
COc1ccc(Nc2nccc(NCCNC(=O)Nc3cc(C)ccc3C)n2)cc1 [GSK1379899]	23	0	0	0	20	0	1	0	0	3	
COc1nccc(-c2c(-c3ccc(F)cc3)ncn2CCCN2CCOCC2)n1 [SB-282852]	0	0	0	0	29	0	0	0	13	7	
CCCCc1nn2ncccc2c1-c1ccnc(NC2CC2)n1 [GW684374]	0	0	0	0	19	0	3	0	0	6	
COc1ccc(Nc2nccc(N3CCC(NC(=O)C(C)c4ccc(Cl)cc4)C3)n2)cc1 (centres unmarked) [GSK1379735]	51	61	0	0	9	11	5	0	0	16	
CC(=O)c1c(C)c2cnc(Nc3ccc(N4CCNCC4)cn3)nc2n(C2CCCC2)c1=O	0	0	0	89	0	0	0	0	0	14	
Cc1c(Cn2c3ccccc3n3c(=O)cc(N4CCOCC4)nc23)cccc1C(F)(F)F [GSK2306394]	33	11	0	0	15	0	14	2	0	18	

Structure (SMILES)	%Inh (LRRK2) [%]	%Inh (LTK; [1]) [%]	%Inh (LYN) [%]	%Inh (LZK) [%]	%Inh (MAK) [%]	%Inh (MAP3K15) [%]	%Inh (MAP3K1) [%]	%Inh (MAP3K2) [%]	%Inh (MAP3K3) [%]	%Inh (MAP3K4) [%]	%Inh (LTK; 1 µM) [%]
CCn1c(-c2c(N)noc2C)nc2cnccc21 [SB-737856]	0	10	0	0	0	0	0	17	0	19	
CS(=O)(=O)CCNCc1nc(-c2ccc3ncnc(Nc4ccc(OCc5ccccc5)c(Cl)c4)c3c2)cs1.Cl [GW582764]	12	0	0	36	26	0	6	3	0	20	
CC(C)c1ccc(O)cc1Nc1ccnc2ccc(C(F)(F)F)cc12 [GW482059]	51	0	0	0	25	13	0	0	1	13	
Cc1c(Cn2c(C)c(C)n3c(=O)cc(N4CCOCC4)nc23)cccc1C(F)(F)F [GSK2328680]	0	0	0	0	16	0	16	0	0	9	
CNc1cc(-c2ccc3c(N)n[nH]c3c2)nc(N)n1 [GSK2224810]	0	0	0	18	0	0	0	0	0	0	
Cc1ccc(NC(=O)c2ccc(Cl)cc2)cc1-c1ccc(C(=O)Nc2ccncc2)cc1 [GSK1398467]	100	19	30	3	0	0	12	0	0	0	
COc1ccc(Nc2nccc(N3CCC(NC(=O)C(C)c4ccc(Cl)cc4)CC3)n2)cc1 (centres unmarked) [GSK1379812]	0	27	0	36	64	0	12	0	0	15	
Cc1ccc(NC(=O)Nc2ccc(Cl)cc2)cc1-c1ccc(C(=O)Nc2ccncc2)cc1 [GSK1398472]	0	2	30	3	18	0	3	16	0	6	
O=C1NC(=O)C(c2ccc(Cl)cc2)=C1Nc1cccc(Cl)c1 [SB-317651]	0	0	22	6	16	0	0	0	0	1	
c1ccc(-c2ccnc3[nH]ccc23)cc1 [SB-693578]	44	0	0	11	0	26	19	50	5	12	
FC(F)(F)c1ccccc1-c1cc(-c2c[nH]nc2-c2ccccn2)ccn1 [GW679396]	1	5	0	11	35	0	11	0	0	24	
Cn1cnc2c(N)ncnc21 [SKF-97623]	0	0	0	2	0	0	0	0	0	0	
Nc1ncnc2occ(-c3ccc4c(c3)CCN4C(=O)Cc3cc(F)ccc3F)c12 [GSK2645446]	0	0	0	0	0	0	0	6	0	50	
O=C1NC(=O)C(c2ccc(Cl)cc2)=C1Nc1ccc(O)cc1 [SB-340867]	0	0	8	0	7	7	0	0	11	28	
Cn1cncc1-c1cc2c(Nc3ccc(OCc4ccccc4)cc3)ncnc2cn1 [GW281179]	10	4	0	0	19	0	0	0	0	15	
Fc1ccc(-c2nn3cccc(F)c3c2-c2ccncc2)cc1 [GW475620]	24	8	6	0	0	0	9	8	0	0	
Cc1ccccc1Cn1ccn2c(=O)cc(N3CCOCC3)nc12 [GSK2269905]	0	0	0	0	0	0	2	0	0	30	
CC[C@@H]1CO[C@H](C(=O)Nc2ccccc2)CN1c1cc(-c2ccc3c(N)n[nH]c3c2)nc(NC)n1 [GSK2376236]	0	5	0	0	21	0	21	0	0	0	
Fc1ccc(-c2nc3n(c2-c2ccncc2)CCS3)cc1 [GI98581]	14	22	0	3	63	0	13	6	0	10	
O=c1cc(N2CCOCC2)nc2n(Cc3ccccc3F)ccn12 [GSK2297428]	0	21	0	0	8	0	2	0	0	0	
COc1cccc(NC(=O)Nc2ccc(C)c(-c3ccc(C(=O)Nc4ccncc4)cc3)c2)c1 [GSK1398474]	0	23	97.9	0	100	0	13	0	0	20	
CC(C)c1cc(-c2ccc3c(N)n[nH]c3c2)nc(N)n1 [GSK2250882]	0	0	0	0	0	0	0	2	2	1	
CN1c2ccc(-c3ccc(C(N)=O)cc3)cc2-c2[nH]ncc2S1(=O)=O	0	0	0	0	0	0	0	21	12	0	

Structure (SMILES)	%Inh (LRRK2) [%]	%Inh (LTK; [1]) [%]	%Inh (LYN) [%]	%Inh (LZK) [%]	%Inh (MAK) [%]	%Inh (MAP3K15) [%]	%Inh (MAP3K1) [%]	%Inh (MAP3K2) [%]	%Inh (MAP3K3) [%]	%Inh (MAP3K4) [%]	%Inh (LTK; 1 µM) [%]
COc1ccc(-c2coc3ccc(-c4nnc(C)o4)cc23)cc1	0	0	10	0	0	0	0	0	0	8	
CNc1nc(-c2ccc3c(N)n[nH]c3c2)cc(N2C[C@@H](C(=O)NC3CCCCC3)OC[C@H]2C)n1 [GSK2375584]	0	0	0	35	0	0	0	0	0	0	
NS(=O)(=O)c1cccc(N/C=C2\C(=O)Nc3ccc(S(=O)(=O)Cc4c(Cl)cccc4Cl)cc32)c1 [GSK398099]	0	0	0	0	28	0	15	0	0	0	
COc1ccc(Nc2nccc(-c3ccc(NC(=O)c4cc5cc(F)ccc5[nH]4)cc3)n2)cc1 [GSK1229496]	0	0	0	21	22	0	0	5	0	0	
Cc1ccc(NC(=O)Nc2ccc(Cl)c(C(F)(F)F)c2)cc1-c1ccc(C(=O)Nc2ccncc2)cc1 [GSK1398470]	0	4	42	0	15	0	3	0	0	14	
COC(=O)c1cccc(NC(=O)NC2CCN(c3ccnc(Nc4ccc(OC)cc4)n3)C2)c1 (centres unmarked) [GSK1379746]	0	15	0	34	15	0	0	0	0	12	
Nc1cccc(-c2ccc3c(N)n[nH]c3c2)n1 [GSK2192730]	0	0	0	0	26	0	23	0	0	25	
Cc1nccc(-c2c(-c3ccc(F)cc3)ncn2CCCN2CCOCC2)n1.Cl [SB-282975]	0	30	9	0	25	28	20	17	19	22	
COc1cccc(C2=C(Nc3cc(Cl)c(O)c(Cl)c3)C(=O)NC2=O)c1 [SB-390767]	55	96.8	0	0	4	0	12	0	0	7	
O=C(Nc1n[nH]c2nc(-c3cccs3)c(Br)cc12)C1CCCC1 [SB-743341]	28	17	0	36	77	32	49	5	28	0	
CNC(=O)c1ccc(C)c(-n2c(C)cc(OCc3ccc(F)cc3F)c(Br)c2=O)c1	0	0	1	0	0	0	0	0	0	6	
Cn1cncc1C(=O)NC1CCN(c2ccnc(Nc3ccc(F)cc3)n2)C1 (centres unmarked) [GSK1379717]	0	6	0	0	22	0	2	11	0	13	
O=c1cc(N2CCOCC2)nc2n(Cc3cccc(Cl)c3Cl)c3ccccc3n12 [GSK2299009]	0	39	0	0	15	3	7	21	0	0	
COc1cccc(CNC(=O)NC2CCN(c3ccnc(Nc4ccc(F)cc4)n3)C2)c1 (centres unmarked) [GSK1379723]	25	59	0	0	23	0	7	0	0	13	
COc1ccc(Nc2nccc(N3CCC(NC(=O)c4cc5ccccc5s4)C3)n2)cc1 (centres unmarked) [GSK1379738]	0	0	0	23	86	0	5	0	0	29	
Cc1ccc(-c2nc(Nc3ccncc3)c3ccccc3n2)s1 [GSK189015]	54	1	0	0	36	12	40	0	0	26	
O=C(Nc1n[nH]c2nc(-c3cccs3)c(Br)cc12)C1CC1 [SB-735297]	0	0	15	0	34	41	12	7	36	19	
Cl.Cl.Cl.N#Cc1ccc(CCNc2nccc(-c3cccc(CN4CCNCC4)c3)n2)cc1 [GSK2137462]	0	0	1	0	8	0	15	5	0	0	
CNCc1ccc2nc(NC(=O)c3ccc(C(C)(C)C)cc3)cn2c1	10	12	0	0	15	98.9	19	21	0	4	
CC(=O)c1c(C)c2cnc(Nc3ccn(C)n3)nc2n(C2CCCC2)c1=O	0	0	10	0	0	0	0	0	0	0	
COC(=O)C(Cc1ccccc1)NC(=O)NC1CCN(c2ccnc(Nc3ccc(F)cc3)n2)C1 (centres unmarked) [GSK1379714]	0	0	22	23	35	0	0	0	0	0	
Nc1nccc(-c2c(-c3ccc(F)cc3)ncn2C2CCN(Cc3ccccc3)CC2)n1 [SB-219980]	0	11	0	0	0	0	0	29	0	0	
